Calls of active or inactive are those of the source.
How the values were obtained:
[1] = system: PRMT1 (protein arginine N-methyltransferase 1); test: small molecules binding arginine methyltransferase PRMT1 – biochemical, small-molecule microarray, 635 nm fluorescence, primary screen (AID 1088); conditions: higher = more signal;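 note: binding of Prmt1 protein to compounds spotted on small-molecule microarray slides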
[2] = growth effects on S. cerevisiae YJM789 – YJM789 clinical isolate, OD600, 24 h, basal, primary screen (AID 1089); conditions: higher = more signal, called active from +8 up or from −8 down;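 note: growth of clinical yeast isolate S. cerevisiae YJM 789 seeded 1000 cells per well; test concentration not given here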
[3] = S. pombe growth modifiers, basal conditions – strain 972, OD600, 24 h, no modulator, primary screen (AID 1090);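 note: basal condition with compound alone and no growth modifier present; test concentration not given here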; conditions: S. pombe 972 growth, higher = more signal, called active from +8 up or from −8 down
[4] = budding yeast growth modifiers under rapamycin – strain BY4716, OD600, 96 h, primary screen (AID 1091); note: test concentration not given here; conditions: S. cerevisiae BY4716 + rapamycin, higher = more signal, called active from +8 up or from −8 down
[5] = target: Torsin-1A-interacting protein 2 (Homo sapiens) (UniProt Q8NFQ8); test: small molecules binding lysate-expressed LULL1 – cell lysate, human LULL1 lysate, 635/667 nm fluorescence, primary screen (AID 1092); conditions: small-molecule microarray, hLULL1 lysate binding, 635 nm fluorescence; higher = more signal;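 note: probe is lysate of COS7 cells overexpressing human LULL1; score merges per-feature 667 nm fluorescence with signal-to-noise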
Sequence of Torsin-1A-interacting protein 2 (Homo sapiens) (Q8NFQ8 whole entry, looked up): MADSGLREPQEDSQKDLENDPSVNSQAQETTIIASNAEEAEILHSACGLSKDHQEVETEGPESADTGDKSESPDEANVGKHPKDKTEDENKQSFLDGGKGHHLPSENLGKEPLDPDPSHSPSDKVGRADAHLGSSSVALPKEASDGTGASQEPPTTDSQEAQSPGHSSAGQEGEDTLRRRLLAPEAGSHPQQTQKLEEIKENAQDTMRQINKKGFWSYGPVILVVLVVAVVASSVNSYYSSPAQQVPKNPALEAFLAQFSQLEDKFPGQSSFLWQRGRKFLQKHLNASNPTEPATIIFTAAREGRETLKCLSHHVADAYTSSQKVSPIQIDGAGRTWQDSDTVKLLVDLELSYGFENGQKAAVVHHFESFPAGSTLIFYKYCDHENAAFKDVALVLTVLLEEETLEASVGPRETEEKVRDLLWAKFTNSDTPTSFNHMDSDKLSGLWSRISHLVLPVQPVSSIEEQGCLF

[6] = optical density change of DRC41 E. coli – strain DRC41, OD650, 24 h, E. coli filamentation project, primary screen (AID 1093);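 note: MC1000 strain lacking acrAB efflux and sulA so SOS filamentation is blocked; test concentration not given here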; conditions: E. coli DRC41 growth, higher = more signal, called active from +8 up or from −8 down
[7] = probe aLefty2 binding to arrayed compounds – biochemical, biotinylated probe, 635/667 nm fluorescence, primary screen (AID 1094); conditions: small-molecule microarray, higher = more signal;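 note: score merges spot fluorescence near 667 nm with spot signal-to-noise ratio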
[8] = system: Noggin (protein binding on small-molecule microarray); test: small molecules binding Noggin protein – biochemical, 635/667 nm fluorescence, primary screen (AID 1095); conditions: 635 nm fluorescence, higher = more signal;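 note: score merges 667 nm feature fluorescence with signal to noise over triplicate slides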
[9] = target: Neurogenic locus notch homolog protein 3 (Homo sapiens) (UniProt Q9UM47); test: small molecules binding NOTCH3 protein – biochemical, 635/667 nm fluorescence, primary screen (AID 1096); conditions: small-molecule microarray, 635 nm fluorescence, higher = more signal
Sequence of Neurogenic locus notch homolog protein 3 (Homo sapiens) (Q9UM47 whole entry, looked up): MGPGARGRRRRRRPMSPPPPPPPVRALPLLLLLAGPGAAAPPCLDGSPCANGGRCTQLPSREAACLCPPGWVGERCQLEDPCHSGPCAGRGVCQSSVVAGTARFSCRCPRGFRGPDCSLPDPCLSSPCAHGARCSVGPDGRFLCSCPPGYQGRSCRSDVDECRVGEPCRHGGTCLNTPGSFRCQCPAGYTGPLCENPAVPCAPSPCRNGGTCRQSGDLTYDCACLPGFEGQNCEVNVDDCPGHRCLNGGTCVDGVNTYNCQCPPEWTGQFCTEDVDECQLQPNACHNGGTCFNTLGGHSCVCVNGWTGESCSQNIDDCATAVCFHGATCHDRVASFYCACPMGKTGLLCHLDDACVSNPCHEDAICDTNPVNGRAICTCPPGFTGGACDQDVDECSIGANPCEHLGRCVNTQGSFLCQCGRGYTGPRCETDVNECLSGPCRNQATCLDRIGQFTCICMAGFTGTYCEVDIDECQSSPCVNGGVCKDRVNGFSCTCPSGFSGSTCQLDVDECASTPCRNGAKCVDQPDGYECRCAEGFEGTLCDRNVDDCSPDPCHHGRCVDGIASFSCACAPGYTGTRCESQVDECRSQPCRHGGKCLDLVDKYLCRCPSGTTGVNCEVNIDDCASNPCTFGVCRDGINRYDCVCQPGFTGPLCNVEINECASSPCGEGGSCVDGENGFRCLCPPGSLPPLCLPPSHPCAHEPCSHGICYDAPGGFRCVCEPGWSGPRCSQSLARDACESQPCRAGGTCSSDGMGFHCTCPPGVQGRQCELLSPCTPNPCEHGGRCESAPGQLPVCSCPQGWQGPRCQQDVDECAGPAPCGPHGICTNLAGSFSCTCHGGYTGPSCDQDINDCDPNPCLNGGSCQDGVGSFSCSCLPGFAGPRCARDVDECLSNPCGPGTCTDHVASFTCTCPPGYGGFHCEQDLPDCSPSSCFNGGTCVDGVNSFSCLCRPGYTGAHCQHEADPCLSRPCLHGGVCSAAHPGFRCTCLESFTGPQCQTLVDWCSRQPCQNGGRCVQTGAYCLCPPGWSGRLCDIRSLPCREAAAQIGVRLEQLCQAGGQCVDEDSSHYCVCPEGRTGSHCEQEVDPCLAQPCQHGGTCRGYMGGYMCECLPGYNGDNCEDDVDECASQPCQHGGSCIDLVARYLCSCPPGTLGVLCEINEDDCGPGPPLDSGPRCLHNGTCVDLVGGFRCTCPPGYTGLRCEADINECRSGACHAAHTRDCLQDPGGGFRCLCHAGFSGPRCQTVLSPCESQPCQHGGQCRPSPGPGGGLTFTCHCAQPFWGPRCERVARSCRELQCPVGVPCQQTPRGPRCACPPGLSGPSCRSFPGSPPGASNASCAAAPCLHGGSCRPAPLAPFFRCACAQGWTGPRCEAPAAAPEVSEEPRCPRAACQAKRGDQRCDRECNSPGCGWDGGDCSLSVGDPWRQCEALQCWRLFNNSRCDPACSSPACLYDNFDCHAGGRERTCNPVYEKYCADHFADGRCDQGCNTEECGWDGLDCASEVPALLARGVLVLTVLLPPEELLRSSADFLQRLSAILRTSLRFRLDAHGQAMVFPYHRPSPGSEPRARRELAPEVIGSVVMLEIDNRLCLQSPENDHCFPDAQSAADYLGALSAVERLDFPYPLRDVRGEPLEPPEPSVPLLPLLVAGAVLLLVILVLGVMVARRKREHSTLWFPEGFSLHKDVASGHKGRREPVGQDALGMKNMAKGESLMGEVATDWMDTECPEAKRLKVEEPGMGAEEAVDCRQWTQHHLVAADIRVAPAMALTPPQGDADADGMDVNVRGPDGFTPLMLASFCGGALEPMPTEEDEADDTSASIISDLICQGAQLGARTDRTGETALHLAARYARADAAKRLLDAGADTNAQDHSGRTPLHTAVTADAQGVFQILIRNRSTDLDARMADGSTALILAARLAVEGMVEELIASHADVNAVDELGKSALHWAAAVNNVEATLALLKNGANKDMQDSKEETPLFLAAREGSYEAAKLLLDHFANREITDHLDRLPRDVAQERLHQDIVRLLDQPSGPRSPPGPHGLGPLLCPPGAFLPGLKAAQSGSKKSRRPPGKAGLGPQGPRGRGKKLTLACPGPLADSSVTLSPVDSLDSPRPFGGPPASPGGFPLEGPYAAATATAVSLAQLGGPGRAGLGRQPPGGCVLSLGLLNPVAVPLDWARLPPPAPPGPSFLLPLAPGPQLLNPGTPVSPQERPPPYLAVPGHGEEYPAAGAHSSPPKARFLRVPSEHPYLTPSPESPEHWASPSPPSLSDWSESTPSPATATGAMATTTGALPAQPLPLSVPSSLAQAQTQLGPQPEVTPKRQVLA

[10] = probe aEGFR binding to arrayed compounds – biochemical, biotinylated probe, 635/667 nm fluorescence, primary screen (AID 1097); conditions: small-molecule microarray, higher = more signal;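 note: probe is a biotinylated anti-EGFR antibody binding compounds printed on slides; score combines fluorescence near 667 nm and signal to noise of each spot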

| Compound | composite z-score [1] | z-score [2] | z-score [3] | z-score [4] | composite z-score [5] | z-score [6] | composite z-score [7] | composite z-score [8] | composite z-score [9] | composite z-score [10] |
| --- | --- | --- | --- | --- | --- | --- | --- | --- | --- | --- |
| COc1ccc(-c2ccccc2[C@@H]2N[C@H](C(=O)O)CC[C@H]2C)cc1 | -0.408 | -0.306 (inactive) | -0.572 (inactive) | 0.492 (inactive) | 0.47 | 0.189 (inactive) | -0.05 | 0.412 | 0.412 | 0.0068 |
| O=C/C=C/c1ccccc1Cl | -0.284 | 1.68 (inactive) | -11 (active) | -0.6 (inactive) | 0.54 | 0.0791 (inactive) | -0.0336 | -0.479 | -0.709 | -0.18 |
| COC(=O)[C@H]1[C@@H]2COc3ccccc3[C@H]2N[C@H]1C(=O)OC | 0.213 | -0.501 (inactive) | -8.98 (active) | 0.265 (inactive) | 0.584 | 0.694 (inactive) | 0.0111 | 0.208 | 0.422 | -0.152 |
| C=C(COC)/C(=C/C[C@@H](OC(C)=O)c1cccc(OCCO)c1)c1cc(C(=O)OC)ccc1OC | 0.602 | 0.036 (inactive) | -1.11 (inactive) | -1.03 (inactive) | 0.228 | 1.09 (inactive) | 0.0116 | 1.56 | 0.493 | -0.15 |
| COc1cc(CO)cc(I)c1O[C@H]1C=C(C(=O)NCCO)C[C@@H](N(CC2CCCCC2)C(=O)c2cc3ccccc3oc2=O)[C@@H]1O | -0.449 | 0.411 (inactive) | -0.858 (inactive) | -0.393 (inactive) | 0.0986 | 2.1 (inactive) | -0.186 | 0.606 | -0.0481 | -0.0656 |
| CCCC[C@H]1OB(O)C[C@H]2C1=C(COC)C[C@H]1C(=O)N(Cc3ccccc3)C(=O)[C@H]12 | -0.0448 | -0.776 (inactive) | -1.69 (inactive) | -1.69 (inactive) | 0.58 | 2.71 (inactive) | -0.113 | 0.321 | 0.75 | -0.0958 |
| CCOC(=O)C[C@H]1[C@H](OC(=O)Cc2ccc3c(c2)OCO3)[C@@H](NC(=O)c2ccc3ccccc3c2)c2cc(OCCCO)ccc2N1C(=O)Cc1ccc(OC)cc1 | 0.842 | -2.93 (inactive) | -0.366 (inactive) | 0.227 (inactive) | 1.73 | 1.28 (inactive) | 0.164 | 0.233 | 0.719 | -0.0331 |
| O=C(NCC(O)CO)[C@]1(Cc2ccccc2)N=C(c2ccc(OCCCO)cc2)O[C@@H]1c1ccccc1 (stereo not given in full) | 1.26 | -1 (inactive) | -1.56 (inactive) | -1.81 (inactive) | 3.43 | 0.897 (inactive) | 0.595 | -0.574 | -0.0954 | 0.107 |
| CO[C@H]1O[C@H](CO)[C@@H](OC(=O)Nc2ccc3c(c2)OCO3)[C@H](OC(=O)Nc2ccccc2)[C@@H]1OC(=O)Nc1ccccc1 | 1.55 | 0.738 (inactive) | 0.51 (inactive) | 4.42 (inactive) | 3.33 | -1.17 (inactive) | -0.0798 | 1.02 | 0.915 | -0.144 |
| CO[C@H]1COC(=O)CC=C[C@H](C)[C@@H](OC)COC(=O)[C@H](Cc2ccccc2)NC(=O)CC=C[C@@H]1C | 0.942 | 0.37 (inactive) | -0.623 (inactive) | 0.725 (inactive) | -1.22 | -0.145 (inactive) | -0.298 | 1.68 | 0.0612 | -0.172 |
| COCCOC(=O)N1C(=O)[C@@]2(c3cc(C#CCC(C(=O)OC)C(=O)OC)ccc31)[C@H](c1ccccc1OCCO)N1[C@H](c3ccccc3)[C@H](c3ccccc3)OC(=O)[C@H]1[C@@H]2C(=O)N1CCCCCCC1 | 1.51 | 1.22 (inactive) | 0.639 (inactive) | 3.35 (inactive) | 3.29 | -0.366 (inactive) | 1.53 | 1.63 | 1.11 | 0.83 |
| Cc1cc(C)c(C(O)C2C=CC3C(=O)N(C)C(=O)C3N2N2CCCCC2)c(C)c1 (stereo not given) | 1.54 | -0.133 (inactive) | 1.08 (inactive) | -0.376 (inactive) | 2.99 | -0.587 (inactive) | 0.433 | 0.521 | 1.06 | 0.301 |
| CC1CC/C=C\[C@H]2OC34C=CCN(Cn5nnc6ccccc65)C(=O)[C@H]3N(C(C)CO)C(=O)[C@@H]4C2C(=O)O1 (stereo not given in full) | -0.151 | 0.799 (inactive) | 0.0528 (inactive) | 0.272 (inactive) | 2.22 | -0.224 (inactive) | -0.144 | -0.537 | -0.118 | -0.19 |
| [N-]=[N+]=NCc1ccccc1C[C@]1(C(N)=O)N=C(c2ccc(OCCCO)cc2)O[C@H]1c1ccccc1CN=[N+]=[N-] | 1.32 | -2.38 (inactive) | -2.11 (inactive) | -0.525 (inactive) | 3 | -0.0236 (inactive) | 0.544 | 0.0263 | 0.904 | 0.145 |
| C=CC[C@@]12N=C(c3ccc(OCCCO)cc3)O[C@@H]1c1ccccc1CN(Cc1ccccc1)C2=O | 1.54 | -0.127 (inactive) | -3.56 (inactive) | 5.67 (inactive) | 2.86 | 1.1 (inactive) | 0.258 | 0.347 | 0.7 | 0.0122 |
| COC(=O)Cn1c(C(=O)N2CCCC2)cc2c1C[C@H]1CN(C(=O)c3ccccc3)[C@@](Cc3ccccc3)(C(=O)OC)[C@@H]21 | -0.257 | 0.316 (inactive) | 1.23 (inactive) | 0.651 (inactive) | 2.52 | 0.214 (inactive) | 0.302 | -0.455 | 0.74 | 0.168 |
| C#C[C@H](O[Si](C#Cc1ccccc1)(C(C)C)C(C)C)c1ccccc1 | 0.0132 | -22.2 (active) | -20.1 (active) | -2.8 (inactive) | 0.504 | -0.227 (inactive) | -0.279 | -0.251 | -0.406 | -0.25 |
| CC(C)[Si](OCCCNS(=O)(=O)c1ccc(Br)cc1)(C(C)C)C(C)C | 0.807 | -4.21 (inactive) | -3.02 (inactive) | -1.86 (inactive) | 0.716 | 3.1 (inactive) | 0.0278 | 0.578 | 1.11 | 0.0298 |
| Cc1ccc(S(=O)(=O)N[C@H]2COC(=O)CC=C[C@H](C)COC(=O)N[C@@H](C)C(=O)CC=C[C@@H]2C)cc1 | 0.67 | -0.11 (inactive) | -0.784 (inactive) | 0.978 (inactive) | -0.866 | 0.12 (inactive) | -0.215 | 1.18 | 0.354 | 0.0486 |
| CC(C)C[C@@H]1NC(=O)[C@H]2C[C@@H](C(=O)NCCCCCC[N+](C)(C)C)[C@@H](c3ccc(O)cc3)N2C1=O | 0.423 | 0.248 (inactive) | 0.0827 (inactive) | 0.109 (inactive) | 1.82 | 0.283 (inactive) | -0.134 | 1.12 | 0.275 | -0.149 |
| Cc1ccccc1C(O)C1C=CC2C(=O)N(c3ccccc3)C(=O)C2N1Nc1ccc(C#N)cc1 (stereo not given) | 1.51 | 0.907 (inactive) | 1.85 (inactive) | 3.52 (inactive) | 2.89 | 0.478 (inactive) | 0.854 | 0.247 | 1.07 | 0.413 |
| C[C@@H]1CC[C@H]2C(=O)N3[C@@H](CC[C@@H](C)[C@@H]3c3cccc(N4CCOCC4)c3)C(=O)N2[C@H]1c1cccc(N2CCOCC2)c1 | 0.52 | 0.123 (inactive) | 0.132 (inactive) | 0.651 (inactive) | 0.44 | 0.593 (inactive) | -0.275 | 0.252 | 0.464 | -0.012 |
| O=C1c2ccccc2[C@@]2(Cc3ccccc3N(CC(F)(F)F)C2=O)[C@H](c2ccc(CO)cc2)N1C1CCCCC1 | 0.778 | 0.315 (inactive) | -0.958 (inactive) | -1.99 (inactive) | 1.08 | 0.825 (inactive) | 0.0598 | 1.05 | 0.601 | 0.0376 |
| COCCOC(=O)N1C(=O)[C@@]2(c3cc(C#CCC(C(=O)OC)C(=O)OC)ccc31)[C@H](C(=O)N1CCN(c3ncccn3)CC1)[C@H]1C(=O)O[C@H](c3ccccc3)[C@H](c3ccccc3)N1[C@@H]2c1ccc(O)cc1 | 1.54 | -0.256 (inactive) | -1.38 (inactive) | 0.921 (inactive) | 2.23 | 3.19 (inactive) | -0.0288 | 0.414 | 1.17 | -0.0675 |
| CO[C@@H]1COC(=O)[C@H](C)NC(=O)CC=C[C@@H](C)[C@H](OC)COC(=O)[C@H](C)NC(=O)CC=C[C@H]1C | 0.0529 | 0.611 (inactive) | -0.76 (inactive) | 0.0943 (inactive) | -0.391 | 0.485 (inactive) | -0.137 | 0.705 | 0.546 | -0.121 |
| CC(c1ccccc1)C(O)C1C=CC2C(=O)N(C)C(=O)C2N1N(c1ccccc1)c1ccccc1 (stereo not given) | 0.396 | 0.414 (inactive) | 0.184 (inactive) | 1.27 (inactive) | 1.65 | -1.1 (inactive) | 0.424 | -0.959 | 0.363 | -0.0322 |
| O=C(NCC(F)(F)F)[C@@H]1c2ccccc2C(=O)N(Cc2ccccc2Cl)[C@H]1c1ccc(CO)cc1 | -0.809 | -0.896 (inactive) | -0.243 (inactive) | 0.0061 (inactive) | 1.18 | 0.939 (inactive) | -0.605 | -1.5 | -1.14 | -0.0721 |

From PubChem BioAssay
